# Source: PubChem BioAssay (NCI)
# Compounds without any hit were thinned out: in the full panel of roughly 83,000, 20% have a hit.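 Results are percent growth after 48 hours of single-concentration exposure. 100 means growth as in untreated cells, lower positive values show inhibition; negative values down to -100 show cell death.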 Unmarked numbers belong to inactive results. Calls of active or inactive are those of the source. How the source made its calls: active means growth percent below 10; inactive means the rest.
# Assays:
# Experiment in all cases: NCI-60 one-dose screen, 48 h (100 = growth as untreated, 0 = no growth, -100 = all killed)
# Details in all cases: 10 µM unless noted
# [1] = tested on: SK-MEL-2 melanoma
# [2] = tested on: EKVX NSCLC
# [3] = tested on: UO-31 renal
# [4] = tested on: TK-10 renal
# [5] = tested on: ACHN renal
# [6] = tested on: CAKI-1 renal
# [7] = tested on: A498 renal
# [8] = tested on: CCRF-CEM leukemia
# [9] = tested on: MOLT-4 leukemia
# [10] = tested on: SR leukemia
# [11] = tested on: RPMI-8226 leukemia
# [12] = tested on: OVCAR-8 ovarian
# [13] = tested on: OVCAR-5 ovarian
# [14] = tested on: OVCAR-4 ovarian
# [15] = tested on: SK-OV-3 ovarian
# [16] = tested on: IGROV1 ovarian
# [17] = tested on: OVCAR-3 ovarian
# [18] = tested on: HS 578T breast
# [19] = tested on: NCI/ADR-RES ovarian
SMILES,growth [1],growth [2],growth [3] [%],growth [4] [%],growth [5] [%],growth [6],growth [7],growth [8],growth [9],growth [10],growth [11],growth [12],growth [13],growth [14] [%],growth [15],growth [16] [%],growth [17],growth [18],growth [19]
CCC(C)(C)c1ccc(OCCCCCCN2CCN(c3ccncc3)CC2)cc1,71.6%,6.51% (active),28.2,65.2,48.3,17.5%,66.1%,-23.4% (active),-23.5% (active),-27.5% (active),-44.5% (active),54%,65.7%,47.7,38.5%,49.8,38%,-7.9% (active),19%
CC1(C)CC[C@]2(C(=O)Nc3ccccc3)CC[C@]3(C)C(=CCC4[C@@]5(C)C[C@@H](O)[C@H](O)[C@@](C)(CO)C5CC[C@]43C)C2C1 (stereo not given in full),59.8%,52.9%,47.3,86.7,59.9,44.1%,56.9%,30.4%,5.99% (active),–,9.08% (active),–,86.2%,58.9,65.5%,79,73.4%,62.8%,61.4%
O=C(c1ccc(Cl)cc1)c1ccc(OCCCN2CCN(c3ccncc3)CC2)cc1,70.1%,32.6%,40,82.2,74,56.7%,80.5%,21.5%,15.7%,-32% (active),10.2%,75.7%,69%,47.3,34.8%,67.3,56.4%,53.7%,50%
CC1(C)CC[C@]2(C(=O)Nc3ccc(F)cc3)CC[C@]3(C)C(=CCC4[C@@]5(C)C[C@@H](O)[C@H](O)[C@@](C)(CO)C5CC[C@]43C)C2C1 (stereo not given in full),45.9%,32.3%,29.8,58.6,31.3,42.7%,29.8%,18.2%,5% (active),1.68% (active),0.573% (active),48.1%,32.6%,49.4,24.8%,63.5,58%,45.5%,43%
O=c1onc(-c2cc3ccccc3nc2Cl)n1-c1cccc2ccccc12,19.6%,29.5%,38.2,78.6,50.4,–,90.8%,33%,24.5%,16.8%,40.6%,51.4%,94.8%,38.6,34.4%,61.8,64%,30%,15.2%
CC(=O)OC[C@@]1(C)C2CC[C@]3(C)C(CC=C4C5CC(C)(C)CC[C@]5(C(=O)Nc5ccc(C)cc5)CC[C@]43C)[C@@]2(C)C[C@@H](OC(C)=O)[C@@H]1OC(C)=O (stereo not given in full),39.4%,32.4%,40.9,53.2,38.9,45.8%,67.1%,32.8%,34.4%,30.9%,13.8%,40.3%,–,40.2,54.3%,60.9,48.9%,86%,40.4%
Clc1cccc(-c2ccc(OCCCN3CCN(c4ccncc4)CC3)cc2)c1,74%,11.6%,30.4,41.9,49.4,5.23% (active),65.5%,-28.7% (active),-47.4% (active),-38.5% (active),-39.1% (active),37.9%,69.7%,38.2,30.1%,49.6,0.45% (active),-2.27% (active),5.66% (active)
Cc1ccc(-n2c(-c3cc4ccccc4nc3Cl)noc2=O)cc1,80.9%,47.5%,72.4,122,93.6,49.8%,137%,84.6%,–,31.8%,81.2%,94.4%,98.1%,92.5,80.1%,90.9,99.8%,80.9%,52.3%
COc1ccc(C2(SCCNCc3cc(N(C)C)ccn3)c3ccccc3C=Cc3ccccc32)cc1,-34.9% (active),15.8%,33.7,50.3,37.7,26.5%,65.9%,8.49% (active),8.17% (active),-28.5% (active),-22.8% (active),9.18% (active),9.62% (active),43.7,36.5%,40.8,14.6%,-3.79% (active),-47.9% (active)
CCCCSc1nc(NCCc2c[nH]c3ccccc23)c(C#N)c(-c2ccc(OC)cc2)n1,76.6%,40.1%,59.3,102,66.6,53.6%,103%,27.8%,26.3%,5.98% (active),30.7%,79.2%,87%,–,83.7%,102,83.6%,47%,51.7%
CC(=O)OC[C@@]1(C)C2CC[C@]3(C)C(CC=C4C5CC(C)(C)CC[C@]5(C(=O)Nc5cccc(C)c5)CC[C@]43C)[C@@]2(C)C[C@@H](OC(C)=O)[C@@H]1OC(C)=O (stereo not given in full),38.7%,30.7%,37.4,52.9,38.8,42.2%,59.6%,30.4%,30.7%,30%,15.9%,39.7%,81.2%,–,59.7%,61.8,47.5%,77%,36.2%
Clc1ccc(-c2ccc(OCCCN3CCN(c4ccncc4)CC3)cc2)cc1,100%,30.7%,66.3,89.5,87.8,66.6%,84.7%,4.35% (active),1.95% (active),-21.2% (active),-9.75% (active),86.3%,96.5%,64.7,58%,93.7,67.4%,82.5%,49.7%
CC(C)Sc1nc(NCCc2c[nH]c3ccccc23)c(C#N)c(-c2ccccc2)n1,68.7%,18%,32.1,67.4,33,–,23.4%,8.66% (active),5.18% (active),-17.2% (active),7.27% (active),38%,68.7%,53.6,70.2%,87.8,44.4%,8.79% (active),15.1%
COc1ccc(C(SCCNCc2cc(N(C)C)ccn2)(c2ccccc2)c2ccccc2)cc1,-34.9% (active),9.49% (active),15.4,24.5,20.3,11.3%,4.54% (active),4.47% (active),–,-43.2% (active),-27.1% (active),-5.35% (active),–,–,-5.07% (active),11.4,-1.36% (active),-23.1% (active),-46.1% (active)
CCCCCCCCOc1cccc(S(=O)(=O)Nc2ccc(C)cc2C(=O)O)c1,89.7%,92.8%,85.9,102,98.1,85.8%,107%,72.5%,90.5%,–,64.5%,95.6%,–,90.1,108%,99.7,102%,106%,97.6%
CCCSc1nc(NCCc2c[nH]c3ccccc23)c(C#N)c(-c2ccc(OC)cc2)n1,75.5%,32.5%,41.8,82.9,64.9,–,61.4%,25.7%,26.1%,4.81% (active),23.9%,67.9%,82.1%,61.2,90.6%,91.2,82.3%,42.9%,47.9%
